Source: PubChem BioAssay AID1159580 (chemical genetic matrix, 2015)
Values joined by “and” are separate entries in the source; they are usually repeats but may differ in a detail not shown here. Equal values may be shown once. Screen size: about 5,500 compounds; about 2,000 (36%) were called active. About 18% were inconclusive and are not listed. Rule as the data show it: active = normalized growth mostly below about 0.91 (no sharp cut-off); inconclusive = no clear call, values can overlap the other calls; inactive = mostly above about 0.92. The list shows a part of the results.

Experiment: chemical genetic growth profiling, strain panel (AID 1159580);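 also: tested at 20 µM; growth read once vehicle control cultures reached saturation at 30 °C; 1 = growth at the plate median or of vehicle wells; lower values mean less growth of the strain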
Conditions: growth OD

Measured: normalized growth

COc1ccc(Cl)cc1C(=O)NCCc1ccc(S(=O)(=O)NC(=O)NC2CCCCC2)cc1
inactive: S. cerevisiae deletion strains, locus YJR075W, strain HOC1, stronger effect = lower value 0.98 and 0.984 | S. cerevisiae deletion strains, locus YKL009W, strain mrt4, stronger effect = lower value 1.02 | S. cerevisiae deletion strains, locus YKL068W, stronger effect = lower value 1.04 | S. cerevisiae deletion strains, locus YKL085W, strain MDH1 (second series), stronger effect = lower value 0.977 | S. cerevisiae deletion strains, locus YKL085W, strain MDH1, stronger effect = lower value 0.977 | S. cerevisiae deletion strains, locus YKL160W, strain elf1, stronger effect = lower value 1.01 | S. cerevisiae deletion strains, locus YKL190W, strain CNB1, stronger effect = lower value 0.945 | S. cerevisiae deletion strains, locus YKR001C, strain vps1, stronger effect = lower value 0.997 | S. cerevisiae deletion strains, locus YKR026C, strain gcn3, stronger effect = lower value 0.989 | S. cerevisiae deletion strains, locus YKR091W, strain srl3, stronger effect = lower value 0.993 | S. cerevisiae deletion strains, locus YLL001W, strain dnm1, stronger effect = lower value 1.01 | S. cerevisiae deletion strains, locus YLL026W, stronger effect = lower value 0.995 | S. cerevisiae deletion strains, locus YLL041C, strain sdh2, stronger effect = lower value 1 | S. cerevisiae deletion strains, locus YLR027C, strain aat2, stronger effect = lower value 1.01 | S. cerevisiae deletion strains, locus YLR039C, strain RIC1, stronger effect = lower value 0.963 | S. cerevisiae deletion strains, locus YLR058C, strain SHM2, stronger effect = lower value 0.972 | S. cerevisiae deletion strains, locus YLR102C, strain apc9, stronger effect = lower value 0.989 | S. cerevisiae deletion strains, locus YLR113W, strain HOG1, stronger effect = lower value 1.01 | S. cerevisiae deletion strains, locus YLR221C, strain rsa3, stronger effect = lower value 1 | S. cerevisiae deletion strains, locus YLR258W, strain gsy2, stronger effect = lower value 0.982 | S. cerevisiae deletion strains, locus YLR262C, strain YPT6 (second series), stronger effect = lower value 0.999 | S. cerevisiae deletion strains, locus YLR262C, strain YPT6, stronger effect = lower value 0.915 | S. cerevisiae deletion strains, locus YLR268W, strain sec22, stronger effect = lower value 0.966 | S. cerevisiae deletion strains, locus YLR320W, strain mms22, stronger effect = lower value 1 | S. cerevisiae deletion strains, locus YLR330W, strain CHS5, stronger effect = lower value 0.994 | S. cerevisiae deletion strains, locus YLR342W, strain FKS1 (second series), stronger effect = lower value 1.1 | S. cerevisiae deletion strains, locus YLR342W, strain FKS1, stronger effect = lower value 1.01 | S. cerevisiae deletion strains, locus YLR357W, strain rsc2, stronger effect = lower value 0.998 | S. cerevisiae deletion strains, locus YLR370C, strain arc18, stronger effect = lower value 0.998 | S. cerevisiae deletion strains, locus YLR371W, strain rom2, stronger effect = lower value 1.01 | S. cerevisiae deletion strains, locus YLR384C, strain iki3, stronger effect = lower value 1 | S. cerevisiae deletion strains, locus YLR418C, strain cdc73, stronger effect = lower value 0.944 | S. cerevisiae deletion strains, locus YML016C, strain PPZ1, stronger effect = lower value 0.987 | S. cerevisiae deletion strains, locus YML032C, strain rad52, stronger effect = lower value 1.02 | S. cerevisiae deletion strains, locus YML120C, strain ndi1, stronger effect = lower value 1.02 | S. cerevisiae deletion strains, locus YML124C, strain tub3, stronger effect = lower value 1 | S. cerevisiae deletion strains, locus YMR058W, strain fet3, stronger effect = lower value 0.999 | S. cerevisiae deletion strains, locus YMR078C, strain ctf18, stronger effect = lower value 0.998 | S. cerevisiae deletion strains, locus YMR125W, strain sto1, stronger effect = lower value 0.992 | S. cerevisiae deletion strains, locus YMR129W, stronger effect = lower value 1.01 | S. cerevisiae deletion strains, locus YMR205C, strain PFK2, stronger effect = lower value 1 | S. cerevisiae deletion strains, locus YMR223W, strain ubp8, stronger effect = lower value 1.05 | S. cerevisiae deletion strains, locus YMR231W, strain pep5, stronger effect = lower value 1.01 | S. cerevisiae deletion strains, locus YMR263W, strain SAP30, stronger effect = lower value 0.961 and 1 | S. cerevisiae deletion strains, locus YMR307W, strain GAS1, stronger effect = lower value 1.06 and 0.976 | S. cerevisiae deletion strains, locus YNL067W, strain RPL9B, stronger effect = lower value 0.951 | S. cerevisiae deletion strains, locus YNL071W, strain lat1, stronger effect = lower value 1.01 | S. cerevisiae deletion strains, locus YNL128W, strain TEP1, stronger effect = lower value 0.911 | S. cerevisiae deletion strains, locus YNL153C, strain GIM3, stronger effect = lower value 0.943 and 1.04 | S. cerevisiae deletion strains, locus YNL175C, strain NOP13, stronger effect = lower value 1 | S. cerevisiae deletion strains, locus YNL183C, strain NPR1, stronger effect = lower value 0.947 | S. cerevisiae deletion strains, locus YNL197C, strain WHI3, stronger effect = lower value 1.01 | S. cerevisiae deletion strains, locus YNL209W, strain ssb2, stronger effect = lower value 1.01 | S. cerevisiae deletion strains, locus YNL224C, strain SQS1, stronger effect = lower value 1.01 | S. cerevisiae deletion strains, locus YNL233W, strain BNI4, stronger effect = lower value 0.978 | S. cerevisiae deletion strains, locus YNL248C, strain rpa49, stronger effect = lower value 1.01 | S. cerevisiae deletion strains, locus YNL250W, strain rad50, stronger effect = lower value 0.969 | S. cerevisiae deletion strains, locus YNL271C, strain bni1, stronger effect = lower value 0.999 | S. cerevisiae deletion strains, locus YNL298W, strain CLA4, stronger effect = lower value 0.987 | S. cerevisiae deletion strains, locus YNL307C, strain MCK1, stronger effect = lower value 1.03 | S. cerevisiae deletion strains, locus YNL322C, strain KRE1 (second series), stronger effect = lower value 0.999 | S. cerevisiae deletion strains, locus YNL322C, strain KRE1, stronger effect = lower value 0.975 | S. cerevisiae deletion strains, locus YNR049C, strain mso1, stronger effect = lower value 1 | S. cerevisiae deletion strains, locus YNR052C, strain pop2, stronger effect = lower value 1 | S. cerevisiae deletion strains, locus YOL006C, strain TOP1, stronger effect = lower value 0.875 | S. cerevisiae deletion strains, locus YOL012C, strain htz1 1.15 | S. cerevisiae deletion strains, locus YOL147C, strain pex11, stronger effect = lower value 1 | S. cerevisiae deletion strains, locus YOR001W, strain rrp6, stronger effect = lower value 1.01 | S. cerevisiae deletion strains, locus YOR061W, strain CKA2, stronger effect = lower value 0.96 | S. cerevisiae deletion strains, locus YOR069W, strain VPS5, stronger effect = lower value 1 | S. cerevisiae deletion strains, locus YOR070C, strain gyp1, stronger effect = lower value 0.995 | S. cerevisiae deletion strains, locus YOR080W, strain dia2, stronger effect = lower value 0.987 | S. cerevisiae deletion strains, locus YOR083W, strain WHI5 (second series), stronger effect = lower value 1.07 | S. cerevisiae deletion strains, locus YOR083W, strain WHI5, stronger effect = lower value 1.01 | S. cerevisiae deletion strains, locus YOR106W, strain vam3, stronger effect = lower value 1.01 | S. cerevisiae deletion strains, locus YOR136W, strain idh2, stronger effect = lower value 0.996 | S. cerevisiae deletion strains, locus YOR144C, strain elg1, stronger effect = lower value 0.999 | S. cerevisiae deletion strains, locus YOR184W, strain ser1, stronger effect = lower value 1.06 | S. cerevisiae deletion strains, locus YOR231W, strain MKK1, stronger effect = lower value 0.994 | S. cerevisiae deletion strains, locus YOR265W, strain rbl2, stronger effect = lower value 1 | S. cerevisiae deletion strains, locus YOR270C, strain vph1, stronger effect = lower value 0.998 | S. cerevisiae deletion strains, locus YOR290C, strain snf2, stronger effect = lower value 0.938 | S. cerevisiae deletion strains, locus YOR316C, strain cot1, stronger effect = lower value 0.994 | S. cerevisiae deletion strains, locus YPL051W, strain arl3, stronger effect = lower value 1.01 | S. cerevisiae deletion strains, locus YPL055C, strain LGE1, stronger effect = lower value 0.877 | S. cerevisiae deletion strains, locus YPL078C, strain atp4, stronger effect = lower value 1.01 | S. cerevisiae deletion strains, locus YPL106C, strain sse1, stronger effect = lower value 1.02 | S. cerevisiae deletion strains, locus YPL240C, strain hsp82, stronger effect = lower value 1 | S. cerevisiae deletion strains, locus YPL241C, strain CIN2, stronger effect = lower value 0.972 and 1.01 | S. cerevisiae deletion strains, locus YPL256C, strain CLN2, stronger effect = lower value 1.01 | S. cerevisiae deletion strains, locus YPR119W, strain clb2, stronger effect = lower value 0.986 | S. cerevisiae deletion strains, locus YPR141C, strain kar3, stronger effect = lower value 0.976 | S. cerevisiae deletion strains, locus YPR163C, strain tif3, stronger effect = lower value 1 | S. cerevisiae deletion strains, locus YPR167C, strain met16, stronger effect = lower value 0.993 | S. cerevisiae deletion strains, strain wtn01, stronger effect = lower value 0.98 | S. cerevisiae strains, strain wild type, stronger effect = lower value 0.97
